Giardia kill: Giardia lamblia killing; Giardia lamblia trophozoite viability; activity change, % at 7.66 µM, hits read low; actives 0.15% (n = 340,000); AID 540267; in the data active means activity change below about -80%; inconclusive means between about -30% and that limit;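 further: parasites exposed to compound for two days anaerobically before the ATP read; on the % scale 0 is the no-effect control and ±100 the full control effect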
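Media and compound were dispensed first, then trophozoites at 100 cells/well; plates sat 48 hrs at 37 deg C without oxygen before ATP luminescence reagent was added and read after 15-30 min at room temperature.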
S-ASM inh: human S-ASM enzyme inhibition | P17405 | placental ASM, HMU-PC fluorogenic substrate, 60 min | Potency, µM (titrated, usually from 57.5 µM), for the others: at the top dose activity change, negative = inhibition, usual class: inhibitors | actives 0.006% (n = 340,000) | AID 504937; further: potency means the concentration at half of the fitted maximal effect
Target sequence (P17405 47-631 limits assumed): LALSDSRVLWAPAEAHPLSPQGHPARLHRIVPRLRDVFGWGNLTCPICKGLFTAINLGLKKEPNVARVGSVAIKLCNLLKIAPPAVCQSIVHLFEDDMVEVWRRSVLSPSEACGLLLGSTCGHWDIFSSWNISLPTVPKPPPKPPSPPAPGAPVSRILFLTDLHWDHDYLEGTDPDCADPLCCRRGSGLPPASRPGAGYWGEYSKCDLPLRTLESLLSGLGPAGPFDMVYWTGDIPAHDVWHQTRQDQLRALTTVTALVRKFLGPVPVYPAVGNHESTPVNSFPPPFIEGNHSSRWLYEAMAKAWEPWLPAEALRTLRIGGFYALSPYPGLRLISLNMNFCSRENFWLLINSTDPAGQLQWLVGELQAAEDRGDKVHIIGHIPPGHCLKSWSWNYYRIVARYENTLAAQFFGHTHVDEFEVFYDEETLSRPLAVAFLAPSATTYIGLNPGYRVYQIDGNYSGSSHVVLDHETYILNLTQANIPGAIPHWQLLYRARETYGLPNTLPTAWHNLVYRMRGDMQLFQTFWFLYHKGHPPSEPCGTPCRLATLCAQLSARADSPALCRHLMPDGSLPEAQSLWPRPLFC
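HMU-PC0 cleavage (9 uM final) by human placental ASM, 60 min at 37 °C following 10 min compound exposure at RT; stopped at pH 10, fluorescence Ex 386/Em 447 nm.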
MCF10A rerep: induces DNA re-replication in MCF 10a normal breast cells; MCF 10A DNA re-replication, Hoechst nuclear intensity, 48 h; Potency, µM (series often up to 46.1 µM), for inactives: at the highest dose activity, positive = re-replication, most hits filed as activators; actives 2.9% (n = 350,000); AID 624296; further: potency means the concentration at half of the fitted maximal effect; % of control where 0% means no effect; nearly all actives have a fitted effect of over 50% in size
KB-V1 MDR tox: kills drug-selected multidrug resistant KB-V1 cells; actives 3.4% (n = 400,000); KB-V1 MDR cells viability, CellTiter-Glo, 72 h; Potency, µM (top dose mostly 46.1 µM), hits mostly cytotoxic; further: potency means the concentration at half of the fitted maximal effect; on the % scale 0 is the no-effect control and ±100 the full control effect; nearly all actives have a fitted effect of over 60% in size
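Potencies derive from concentration-effect curves fitted to normalized luminescence (CellTiter-Glo) of KB-V1 cells treated for 72 h at 37 degrees C in phenol-red-free DMEM containing 10% FBS.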
SW480 rerep: induces DNA re-replication in SW480 colon adenocarcinoma cells | SW480 DNA re-replication, Hoechst DNA content imaging, 48 h | AID 624297 | actives 1.8% (n = 340,000) | Potency, µM (titrated, usually from 46.1 µM), for inactives: at the top dose re-replication activation, usual class: activators; further: potency means the concentration at half of the fitted maximal effect; % of control where 0% means no effect; nearly all actives have a fitted effect of over 55% in size
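Compounds, transferred as 23 nL by pin tool, were incubated with cells for 48 hr; DNA content per nucleus was then quantified by Hoechst staining and fluorescence plate imaging.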
KB-3-1 tox: kills parental KB-3-1 adenocarcinoma cells; KB-3-1 viability, CellTiter-Glo ATP luminescence, 72 h; actives 1.4% (n = 400,000); Potency, µM (titrated, usually from 46.1 µM), most hits filed as cytotoxic; AID 1347075; further: potency means the concentration at half of the fitted maximal effect; on the % scale 0 is the no-effect control and ±100 the full control effect; nearly all actives have a fitted effect of over 60% in size
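Parental KB-3-1 adenocarcinoma cells in phenol-red-free DMEM with 10% FBS were pin-treated with compounds at several concentrations, incubated 72 h at 37 °C, and viability read by CellTiter-Glo luminescence; concentration-effect curves were fitted after normalization.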
* marks the source's active call; other numbers are inactive results; i = inactive; ? = inconclusive; nt = no result shown; [ ] = another dose, or the depositor's remark. Rows were chosen to be rich in hits. Some 6.9% of all compounds tested hit in one or more screens of this group. Unless noted, the call rests on the fitted dose curve; in most records, active means well fitted curve in the direction sought with a large enough effect; inconclusive means small, poorly fitted or top-dose-only effect, or another doubt; inactive means no such curve, though single readings can be large; an effect the other way counts as inactive or inconclusive.

SMILES	Giardia kill	S-ASM inh	MCF10A rerep	KB-V1 MDR tox	SW480 rerep	KB-3-1 tox
COCCCNC(=O)c1c(N)n(-c2ccc3c(c2)OCO3)c2nc3ccccc3nc12	8	i	10µM*	i	6.5µM*	i
Cc1ccccc1NC(=O)c1cc2c(-c3ccccc3)nn(-c3ccccc3)c2s1	nt	nt	nt	i	nt	i
Cc1cc(C)n(NC(=S)NC2CCCC2)c(=O)c1C#N	-7	5%	23µM*	i	?	i
COc1ccccc1NC(=O)Nc1ccc2c(c1)CCC2	-4	-7%	2%	i	-4%	i
CC(C)NC(=O)c1ccc(CN2CCC(Cc3ccccc3)CC2)cc1	10	0%	-1%	i	-3%	i
CCOC(=O)N/N=C/c1c(C)c(C(=O)c2ccc(F)cc2)n2ccccc12	8	1%	-2%	i	-4%	i
CN(C)/C=N/C(=S)Nc1ccc(Cl)cc1Cl	1	-2%	?	i	21µM*	i
Cc1oncc1C(=O)Nc1ccc2ccccc2c1	-4	-5%	-2%	?	-8%	i
CCN(CC)c1ccc2c(c1)oc(=O)c1c(Cl)cc(=O)oc12	?	188%	?	?	9.2µM*	?
CC(C)(C#CC(O)(c1ccccc1)c1ccccc1)N1CCCCC1	?	7%	4%	i	-2%	i
COc1ccc(-c2nn(-c3ccccc3)cc2CNC(C)Cn2cncn2)c(F)c1 (configuration not stated)	2	0%	-2%	i	0%	i
CCN(CC)S(=O)(=O)c1cccc(NC(=O)COc2ccc(Cl)cc2Br)c1	-8	0%	16%	21µM*	13%	?
Cn1cc(S(=O)(=O)N2CCCCC2)cc1C(=O)NCc1ccc(Cl)cc1	-22	nt	nt	nt	nt	nt
CCOCCOC(=O)c1[nH]c2c(c1C)C(=O)CC(c1ccccc1)C2 (configuration not stated)	-6	-3%	?	1µM*	0.52µM*	0.92µM*
CCOc1ccc(S(=O)(=O)N2CCc3cc(OC)c(OC)cc3C2)cc1	6	-2%	-46%	2.3µM*	-689%	i
CN1CCc2nc(NC(=O)COc3ccc4ccccc4c3)sc2C1	-10	14%	13µM*	?	?	?
Cn1c(-c2cccc(OCc3ccccc3)c2)nc2c1c(=O)[nH]c(=O)n2Cc1ccccc1	11	7%	?	?	0%	15µM*
O=C(NNC(=O)c1cc(Br)ccc1O)c1csc(N2CCOCC2)n1	2	0%	-1%	?	4.1µM*	?
Cc1ccc(-n2ncc(C(=O)NC3CCCCC3)c2C2CCN(C(=O)OC(C)(C)C)CC2)cc1	nt	nt	nt	i	nt	i
NC(N)=N/N=C/c1ccc(Cl)c(Cl)c1	-8	-5%	?	21µM*	?	16µM*
O=C(C(=O)N1CCN(C(=O)c2ccco2)CC1)c1cc2ccccc2o1	nt	nt	nt	i	nt	i
COc1ccc(OC)c(S(=O)(=O)N2CCC(C(=O)Nc3cc(C)ccc3C)CC2)c1	-2	-3%	?	?	4.6µM*	i
COc1ccccc1[C@@H]1C(c2ccccc2)=NN(c2ccc(Br)cc2)[C@H]1C(=O)N1CCOC1=O	-6	i	3.3µM*	i	?	i
Cc1ccc(C23CC4CC(CC(C(=O)N(C)C)(C4)C2)C3)cc1	12	-3%	?	i	23%	i
CN(CC(=O)Nc1cccc(F)c1)CC(=O)N(C)CC(=O)Nc1ccccc1Br	-8	3%	5%	i	1%	i
SMILES	Giardia kill	S-ASM inh	MCF10A rerep	KB-V1 MDR tox	SW480 rerep	KB-3-1 tox
O=C(C(=O)N(Cc1ccccc1)Cc1ccccc1)c1c(-c2ccccc2)[nH]c2ccccc12	?	-18%	15%	i	18µM*	i
N#CCC(=O)Nc1ccc(C(=O)NNC(=O)CCN2CCN(c3ccccc3)CC2)cc1	-4	1%	9%	i	-1%	i
COc1cccc(CSc2nc3ccncc3n2CC(=O)Nc2ccc(OC)c(OC)c2OC)c1	nt	nt	nt	i	nt	i
Cc1ccc(C(=O)NC2CC(C)(C)NC(C)(C)C2)cc1	8	4%	1%	i	-8%	i
CCn1c(=O)cc(SCC(=O)NCc2ccc(C)o2)c2ccccc21	4	-3%	21µM*	?	-2%	i
COc1ccc(CCNC(=O)CS(=O)(=O)Cc2nc(-c3cccc(Cl)c3)oc2C)cc1OC	nt	nt	nt	i	nt	i
Cc1nc(CCNC(=O)c2cc(COc3ccc(F)cc3Cl)on2)sc1C	-5	-1%	8%	?	-6%	i
CCn1c(C)cs/c1=N\S(=O)(=O)c1ccccc1	17	5%	-4%	i	-4%	i
COc1cccc(CN2C(=O)c3ccccc3S2(=O)=O)c1	1	3%	6%	i	1%	i
O=C(COC(=O)c1ccccc1)Nc1ncc([N+](=O)[O-])s1	?	-5%	1%	i	-2%	i
CCCCn1c(=NC(=O)c2ccc3c(c2)OCO3)c(C#N)cc2c(=O)n3cccc(C)c3nc21	10	218%	?	?	?	?
Cc1[nH]c2ccccc2c1/C=N/NC(N)=S	18	-1%	3%	i	2%	i
CCOc1ccc(S(=O)(=O)N2CCN(Cc3nc4ccc(C)cc4o3)CC2)cc1	nt	nt	nt	i	nt	i
C=CCNC(=S)N/N=C/c1ccc(-c2ccc(Cl)cc2Cl)o1	10	135%	13µM*	i	16µM*	i
Cc1ccc(Cn2cnc3ccccc32)cc1C	-1	3%	18%	21µM*	1%	8.2µM*
Cc1oc2ccc(O)c(CN3CCN(C)CC3)c2c1C(=O)Nc1cccc(C(F)(F)F)c1	nt	nt	nt	i	nt	i
COC(=O)c1c(SC)nc2ccccc2c1OCc1ccc(Cl)cc1	nt	nt	nt	i	nt	i
CSc1ccc(NC(=O)C2CCN(c3ncccn3)CC2)cc1	nt	nt	nt	i	nt	i
COc1ccc2[nH]c(=O)c(CN(Cc3ccco3)Cc3nnnn3Cc3ccccc3)cc2c1	-11	20%	2%	7.3µM*	2%	i
N#Cc1ccc(CSc2nnc(-c3ccccc3)n2Cc2ccco2)cc1	-18	3%	?	3.7µM*	-1%	i
C/C(=N\NC(=O)c1c[nH]c2ccccc12)c1ccco1	-28	-1%	2.3µM*	i	2.9µM*	i
COc1ccc(/C=C/C(=O)Nc2ccc3c(c2)CCC3)cc1OC	30	-18%	24%	21µM*	-82%	i
CC(=O)c1ccc(N2CCN(C(=O)C3CCN(S(=O)(=O)c4ccc(Br)s4)CC3)CC2)cc1	nt	nt	nt	?	nt	i
Cc1ccsc1/C=N/NC(=O)c1ccncc1	-16	-2%	-7%	i	-9%	i
COc1cc(C(=O)Nc2ccc(Br)cc2C(=O)c2cc(OC)c(OC)c(OC)c2)cc(OC)c1OC	12	-1%	21µM*	?	16µM*	?

High-throughput results deposited in PubChem by National Center for Advancing Translational Sciences (NCATS).
